EPAC2 agonist: agonists of human EPAC2 (RAPGEF4); Q8WZA2; EPAC2 activation, biochemical qHTS; response scale: 100% = 6.5 mM cAMP response; Potency, µM (titrated, usually from 154 µM), for the others: at the highest dose activation, actives largely listed as activators; 0.079% of 360,000 active; AID 720711; note: nearly all actives have a fitted effect of over 50% in size
Target sequence (Q8WZA2 whole entry, looked up): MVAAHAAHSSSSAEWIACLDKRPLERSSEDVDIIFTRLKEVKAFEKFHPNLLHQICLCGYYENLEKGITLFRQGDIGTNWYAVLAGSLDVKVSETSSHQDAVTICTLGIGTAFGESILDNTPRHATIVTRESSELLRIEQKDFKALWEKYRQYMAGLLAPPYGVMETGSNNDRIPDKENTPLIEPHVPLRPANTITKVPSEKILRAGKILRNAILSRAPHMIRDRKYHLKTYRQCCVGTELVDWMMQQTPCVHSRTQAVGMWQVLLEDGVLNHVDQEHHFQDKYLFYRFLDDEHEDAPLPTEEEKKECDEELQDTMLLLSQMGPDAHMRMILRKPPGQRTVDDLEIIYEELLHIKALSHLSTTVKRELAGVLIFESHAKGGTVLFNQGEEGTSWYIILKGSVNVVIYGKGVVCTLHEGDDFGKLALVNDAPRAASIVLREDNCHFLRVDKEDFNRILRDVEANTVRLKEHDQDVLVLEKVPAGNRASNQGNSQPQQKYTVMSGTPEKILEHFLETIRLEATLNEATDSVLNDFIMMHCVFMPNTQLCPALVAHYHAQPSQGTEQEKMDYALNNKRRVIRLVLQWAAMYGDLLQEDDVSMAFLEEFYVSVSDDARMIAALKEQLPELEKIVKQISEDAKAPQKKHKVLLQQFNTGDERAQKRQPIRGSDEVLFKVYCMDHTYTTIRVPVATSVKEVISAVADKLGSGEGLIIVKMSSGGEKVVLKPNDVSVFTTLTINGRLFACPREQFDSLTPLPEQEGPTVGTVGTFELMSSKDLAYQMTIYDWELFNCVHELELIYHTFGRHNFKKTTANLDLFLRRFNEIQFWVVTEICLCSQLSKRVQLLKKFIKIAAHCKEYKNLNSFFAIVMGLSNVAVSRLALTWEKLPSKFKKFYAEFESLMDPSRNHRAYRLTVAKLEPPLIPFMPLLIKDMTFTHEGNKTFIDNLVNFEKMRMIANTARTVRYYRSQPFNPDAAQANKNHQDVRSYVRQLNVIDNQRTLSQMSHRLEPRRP
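Exchange assay: 100 nM EPAC2 with 250 nM Rap1B-BODIPY-GDP and 50 uM GDP. Fluorescence (ex 480/em 540 nm) read every 5 min for 30 min at room temperature. Data normalized to 6.5 mM cAMP as agonist control.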
USP1 inh: USP1/UAF1 (human) deubiquitinase inhibition. O94782. recombinant USP1/UAF1, Ub-Rhodamine cleavage fluorescence. Potency, µM (titrated, usually from 57.1 µM), without a hit: at the top dose activity change, negative = inhibition, most hits filed as inhibitors. 0.23% of 390,000 active. AID 743255; note: % is set by controls: 0 for no effect and ±100 for the full control effect; nearly all actives have a fitted effect of over 60% in size
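High-throughput fluorogenic screen: 1nM USP1/UAF1 complex, Ub-Rho substrate 150nM final, 50mM HEPES pH 7.8 with 0.5mM EDTA, 0.1 mg/ml BSA, 1mM TCEP and 0.01% Tween-20.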
EPAC2 antagonist: EPAC2 (human) antagonism; Potency, µM (top dose mostly 114 µM), inactives show at the top dose activity, negative = inhibition, actives largely listed as inhibitors; Q8WZA2; AID 720708; EPAC2 GEF exchange of Rap1B-BODIPY-GDP, fluorescence; 0.18% of 360,000 active; note: % is set by controls: 0 for no effect and ±100 for the full control effect; nearly all actives have a fitted effect of over 45% in size
EPAC1 ag: activates human EPAC1 exchange factor. O95398. EPAC1 agonist qHTS, biochemical assay; response scale: 100% = response to 6.5 mM cAMP. Potency, µM (doses to about 154 µM), without a hit: top-dose activation, actives largely listed as activators. 0.073% of 360,000 active. AID 720707; note: nearly all actives have a fitted effect of over 60% in size
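Nucleotide exchange assay: 100 nM EPAC1 with 250 nM Rap1B loaded with BODIPY-GDP and 50 uM GDP, room temperature. Fluorescence (480/540 nm) read every 5 min for 30 min; signal change normalized to 6.5 mM cAMP as full agonist.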
EPAC1 antagonist: EPAC1 (human) antagonism | O95398 | EPAC1 GEF assay, Rap1b-BODIPY-GDP exchange fluorescence | Potency, µM (top dose mostly 115 µM), inactives show at the top dose activity change, negative = inhibition, usual class: inhibitors | 0.14% of 360,000 active | AID 720709;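 note: plate controls were vehicle for no effect and positive control for full effect; nearly all actives have a fitted effect of over 50% in size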
12-LOX inh: ALOX12 (human) lipoxygenase inhibition | purified 12hLO, xylenol orange hydroperoxide absorbance | Potency, µM (series often up to 108 µM), for the others: at the highest dose activity change, negative = inhibition, hits mostly inhibitors | 1.1% of 580,000 active | AID 1671190; note: % is set by controls: 0 for no effect and ±100 for the full control effect
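Purified human 12hLO (150 nM final) in 25 mM Hepes, 0.01% Triton X-100, pH 7.0 was preincubated 15 min at room temperature with compound. Then 40 uM arachidonic acid was added, 30 min. Hydroperoxide was read by Fe-XO absorbance ratio 573/405 nm.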
* = called active by the depositor; ! = a repeat was not active; [ ] = remark or other dose. The list is not random: actives were taken first. Their share in the collection is about 1.3%. Calls come from the whole dose curve; as a rule, active = well fitted curve in the direction sought with a large enough effect; inconclusive = small, poorly fitted or top-dose-only effect, or another doubt; inactive = no such curve, though single readings can be large; an effect the other way counts as inactive or inconclusive. Potency is the fitted concentration of half-maximal effect.

How did CCN(CC(=O)Nc1ccccc1C(F)(F)F)C(=O)CCOc1ccccc1C do in these assays?
EPAC2 agonist: 10%; USP1 inh: -11%; EPAC2 antagonist: 1%; EPAC1 ag: 45µM*; EPAC1 antagonist: -15%; 12-LOX inh: 18%

Results for COc1ccc(CC(=O)Nc2nc(-c3ccc(F)c(F)c3)cs2)cc1 ?
EPAC2 agonist: 5%; USP1 inh: -19%; EPAC2 antagonist: -14%; EPAC1 ag: 17%; EPAC1 antagonist: inconclusive; 12-LOX inh: -14%

What do the screens show for `COc1ccc(-c2cc(C(=O)NC3CCNCC3)c3c(C)nn(-c4ccccc4)c3n2)cc1`?
12-LOX inh: 25µM*

Results for CC(C)C(=O)Nc1cccc(Cl)c1Cl ?
12-LOX inh: 14%

How did CNC(=O)C1(N2CCC[C@H]2C(=O)N2CC[C@@H](O)C2)CCCCC1 do in these assays?
12-LOX inh: 10%[176 µM]

What do the screens show for `CC(=O)c1ccc(NC(=O)CN2CCN(c3ccccc3)CC2)cc1`?
EPAC2 agonist: 9%; USP1 inh: -14%; EPAC2 antagonist: 3%; EPAC1 ag: -13%; EPAC1 antagonist: 7%; 12-LOX inh: 11µM*

What do the screens show for `Cn1c(CSc2nc3ccccc3s2)n[nH]c1=S`?
EPAC2 agonist: 3%; USP1 inh: -19%; EPAC2 antagonist: 14%; EPAC1 ag: -1%; EPAC1 antagonist: 1%; 12-LOX inh: inconclusive

How did COc1ccc(NC(=O)CCS(=O)(=O)c2nc(-c3cccs3)cc(C(F)(F)F)n2)cc1 do in these assays?
USP1 inh: -5%; 12-LOX inh: -5%

Results for COc1cc(-c2c(NC(=O)c3ccccc3)oc3ccc(Cl)cc3c2=O)cc(OC)c1OC ?
12-LOX inh: 1%

How did COc1ccccc1C(O)c1nc(C(=O)Nc2ccc(F)cc2)cs1 (centres undefined) do in these assays?
12-LOX inh: 9%

What do the screens show for `Clc1ccc(N/N=C/c2cccc3ccccc23)cc1Cl`?
12-LOX inh: 5µM*

How did CCn1nc(C(=O)NC(c2ccc3c(c2)OCCO3)C(C)C)c2ccccc2c1=O (centres undefined) do in these assays?
12-LOX inh: -31%

Results for Cc1ccc(-c2cc(NC(=O)C(C)Oc3cccc(C)c3C)on2)cc1 (centres undefined) ?
12-LOX inh: -13%

What do the screens show for `O=C(C1=C(O)C(=O)N(CCN2CCOCC2)C1c1cccs1)c1cc2ccccc2o1` (centres undefined)?
EPAC2 agonist: 5%; USP1 inh: -17%; EPAC2 antagonist: 1%; EPAC1 ag: -2%; EPAC1 antagonist: 12%; 12-LOX inh: 7.1µM*

Results for COc1ccc(Nc2nc(-c3ccccc3O)nc3ccccc23)cc1 ?
EPAC2 agonist: 20%; USP1 inh: 0%; EPAC2 antagonist: -3%; EPAC1 ag: 13%; EPAC1 antagonist: inconclusive; 12-LOX inh: 17%

How did Cc1c(C(=O)N(Cc2nc3ccccc3c(=O)[nH]2)C(C)C)oc2ccc(Br)cc12 do in these assays?
12-LOX inh: 45µM*

What do the screens show for `Cc1ccc(NC2=C/C(=N/S(=O)(=O)c3cccs3)c3ccccc3C2=O)cc1C`?
EPAC2 agonist: -3%; USP1 inh: -7%; EPAC2 antagonist: -15%; EPAC1 ag: 5%; EPAC1 antagonist: -14%; 12-LOX inh: -26%

Results for O=C1CSc2ccc(C(=O)Nc3cccc4cccnc34)cc2N1 ?
12-LOX inh: 32%

What do the screens show for `Cc1ccccc1-c1nccc(NCCN2CCOCC2)n1`?
12-LOX inh: 40µM*

Results for CCCCOc1ccc2c(=O)c(-c3cc(C(=O)OC)oc3C)c(C)oc2c1 ?
12-LOX inh: 45µM*

What do the screens show for `CC(=O)NCCNC(=O)CN(CC1CCOC1)C1CC1` (centres undefined)?
12-LOX inh: -5%

How did CCCn1nc(C)cc1CN(C)c1ccc(NC(=O)c2ccc(OC)cc2)cc1C(=O)O do in these assays?
12-LOX inh: 4.5µM*

Results for Cc1ccc(Cc2c(-c3ccc(F)cc3)nc3cc(C)ccn23)cc1 ?
EPAC2 agonist: 14%; USP1 inh: -24%; EPAC2 antagonist: -8%; EPAC1 ag: -14%; EPAC1 antagonist: -7%; 12-LOX inh: 20µM*

What do the screens show for `O=C1C2CC=C(Cl)CC2C(=O)N1CCc1ccccc1` (centres undefined)?
EPAC2 agonist: 12%; USP1 inh: inconclusive; EPAC2 antagonist: -3%; EPAC1 ag: 21%; EPAC1 antagonist: 0%; 12-LOX inh: 10µM*

Results for C[C@]12CC[C@@H]3c4ccc(OS(=O)(=O)O)cc4CC[C@H]3[C@@H]1CCC2=O ?
EPAC2 agonist: 10%; USP1 inh: -26%; EPAC2 antagonist: 5%; EPAC1 ag: -23%; EPAC1 antagonist: 22µM*!; 12-LOX inh: -2%

How did CCOc1ccccc1-c1noc(CSc2nnc(C)n2-c2cccc(C)c2)n1 do in these assays?
12-LOX inh: 6%

What do the screens show for `CC(C)N(Cc1ccccc1)C(=O)COC(=O)c1cccc(Cl)c1Cl`?
12-LOX inh: 5%

Results for CSc1ccccc1C(=O)Nc1ccc(C(C)C)cc1 ?
12-LOX inh: 0%

What do the screens show for `CCn1c(=O)c(C(=O)Nc2ccccc2C)c(O)c2ccccc21`?
EPAC2 agonist: 10%; USP1 inh: -14%; EPAC2 antagonist: 2%; EPAC1 ag: 3%; EPAC1 antagonist: -6%; 12-LOX inh: 13%

How did Cc1ccc(C(=O)N(C)Cc2cccc(C(F)(F)F)c2)cc1 do in these assays?
12-LOX inh: -12%[176 µM]

What do the screens show for `CC1(C)CC(N2CCCC2)=CC(=[N+]2CCCC2)C1`?
EPAC2 agonist: 11%; USP1 inh: -17%; EPAC2 antagonist: 1%; EPAC1 ag: -4%; EPAC1 antagonist: 7%; 12-LOX inh: 40µM*

Results for O=S(=O)(/N=C(/NC(=S)Nc1ccccc1)c1ccccc1)c1ccc(Cl)cc1 ?
EPAC2 agonist: 13%; USP1 inh: -14%; EPAC2 antagonist: -7%; EPAC1 ag: 4%; EPAC1 antagonist: 15%; 12-LOX inh: 40µM*

What do the screens show for `CN1C(=O)c2cccc3c(Cl)ccc(c23)C1=O`?
EPAC2 agonist: 8%; USP1 inh: 9%; EPAC2 antagonist: 1%; EPAC1 ag: -1%; EPAC1 antagonist: 6%; 12-LOX inh: 0%

How did Cc1noc(C)c1-c1nc(N2CCN(C)CC2)c2ccccc2n1 do in these assays?
12-LOX inh: 18µM*

How did O=C(OCc1cc(=O)oc2cc(O)ccc12)c1n[nH]c2ccccc12 do in these assays?
12-LOX inh: 25µM*

What do the screens show for `Cc1ccc(NC(=S)NC(=O)c2ccc(F)cc2)cc1S(=O)(=O)Nc1ccccc1Cl`?
EPAC2 agonist: -12%; USP1 inh: -1%; EPAC2 antagonist: -16%; EPAC1 ag: 3%; EPAC1 antagonist: inconclusive; 12-LOX inh: 5µM*
